Reference: PubChem BioAssay AID1159580 (chemical genetic matrix, 2015)
Hit rate of the full screen: of about 5,500 compounds, about 2,000 (36%) were called active. Another 18% or so got no clear call; they are omitted. No stated cut-off is given here; in the data, active means normalized growth mostly below about 0.91 (no sharp cut-off); inconclusive means no clear call, values can overlap the other calls; inactive means mostly above about 0.92. This is one part of the list.

Assay: chemical genetic growth profiling, strain panel (AID 1159580);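 further: tested at 20 µM; growth read once vehicle control cultures reached saturation at 30 °C; 1 = growth at the plate median or of vehicle wells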
Details: growth OD

Measured: normalized growth

CC(=O)Oc1ccc(O)cc1
active: S. cerevisiae deletion strains, locus YLR330W, strain CHS5, stronger effect = lower value 0.914
inactive: S. cerevisiae deletion strains, locus YJL187C, strain SWE1, stronger effect = lower value 0.978 | S. cerevisiae deletion strains, locus YJR043C, strain POL32, stronger effect = lower value 0.929 | S. cerevisiae deletion strains, locus YJR075W, strain HOC1, stronger effect = lower value 0.955 | S. cerevisiae deletion strains, locus YKL009W, strain mrt4, stronger effect = lower value 1.02 | S. cerevisiae deletion strains, locus YKL068W, stronger effect = lower value 1.01 | S. cerevisiae deletion strains, locus YKL085W, strain MDH1 (second series), stronger effect = lower value 1.04 | S. cerevisiae deletion strains, locus YKL085W, strain MDH1, stronger effect = lower value 1.04 | S. cerevisiae deletion strains, locus YKL160W, strain elf1, stronger effect = lower value 0.995 | S. cerevisiae deletion strains, locus YKR001C, strain vps1, stronger effect = lower value 0.945 | S. cerevisiae deletion strains, locus YKR026C, strain gcn3, stronger effect = lower value 0.979 | S. cerevisiae deletion strains, locus YKR091W, strain srl3, stronger effect = lower value 0.985 | S. cerevisiae deletion strains, locus YLL001W, strain dnm1, stronger effect = lower value 0.994 | S. cerevisiae deletion strains, locus YLL026W, stronger effect = lower value 0.987 | S. cerevisiae deletion strains, locus YLL041C, strain sdh2, stronger effect = lower value 0.99 | S. cerevisiae deletion strains, locus YLR027C, strain aat2, stronger effect = lower value 0.993 | S. cerevisiae deletion strains, locus YLR039C, strain RIC1, stronger effect = lower value 1.05 | S. cerevisiae deletion strains, locus YLR058C, strain SHM2, stronger effect = lower value 0.991 | S. cerevisiae deletion strains, locus YLR102C, strain apc9, stronger effect = lower value 1.02 | S. cerevisiae deletion strains, locus YLR221C, strain rsa3, stronger effect = lower value 0.959 | S. cerevisiae deletion strains, locus YLR258W, strain gsy2, stronger effect = lower value 0.989 | S. cerevisiae deletion strains, locus YLR262C, strain YPT6 (second series), stronger effect = lower value 0.996 | S. cerevisiae deletion strains, locus YLR262C, strain YPT6, stronger effect = lower value 0.926 | S. cerevisiae deletion strains, locus YLR268W, strain sec22, stronger effect = lower value 0.977 | S. cerevisiae deletion strains, locus YLR320W, strain mms22, stronger effect = lower value 0.923 | S. cerevisiae deletion strains, locus YLR342W, strain FKS1 (second series), stronger effect = lower value 0.819 | S. cerevisiae deletion strains, locus YLR342W, strain FKS1, stronger effect = lower value 0.979 | S. cerevisiae deletion strains, locus YLR357W, strain rsc2, stronger effect = lower value 0.988 | S. cerevisiae deletion strains, locus YLR370C, strain arc18, stronger effect = lower value 1 | S. cerevisiae deletion strains, locus YLR371W, strain rom2, stronger effect = lower value 1.02 | S. cerevisiae deletion strains, locus YLR384C, strain iki3, stronger effect = lower value 0.997 | S. cerevisiae deletion strains, locus YLR418C, strain cdc73, stronger effect = lower value 0.934 | S. cerevisiae deletion strains, locus YML016C, strain PPZ1, stronger effect = lower value 1.01 | S. cerevisiae deletion strains, locus YML032C, strain rad52, stronger effect = lower value 0.967 | S. cerevisiae deletion strains, locus YML120C, strain ndi1, stronger effect = lower value 1.02 | S. cerevisiae deletion strains, locus YML124C, strain tub3, stronger effect = lower value 1.03 | S. cerevisiae deletion strains, locus YMR058W, strain fet3, stronger effect = lower value 0.979 | S. cerevisiae deletion strains, locus YMR078C, strain ctf18, stronger effect = lower value 1.03 | S. cerevisiae deletion strains, locus YMR125W, strain sto1, stronger effect = lower value 0.977 | S. cerevisiae deletion strains, locus YMR129W, stronger effect = lower value 0.99 | S. cerevisiae deletion strains, locus YMR205C, strain PFK2, stronger effect = lower value 1 | S. cerevisiae deletion strains, locus YMR223W, strain ubp8, stronger effect = lower value 1 | S. cerevisiae deletion strains, locus YMR231W, strain pep5, stronger effect = lower value 0.962 | S. cerevisiae deletion strains, locus YMR263W, strain SAP30, stronger effect = lower value 0.991 | S. cerevisiae deletion strains, locus YMR307W, strain GAS1, stronger effect = lower value 0.791 | S. cerevisiae deletion strains, locus YNL067W, strain RPL9B, stronger effect = lower value 0.966 | S. cerevisiae deletion strains, locus YNL071W, strain lat1, stronger effect = lower value 0.961 | S. cerevisiae deletion strains, locus YNL128W, strain TEP1, stronger effect = lower value 1.01 | S. cerevisiae deletion strains, locus YNL153C, strain GIM3, stronger effect = lower value 0.956 | S. cerevisiae deletion strains, locus YNL209W, strain ssb2, stronger effect = lower value 0.988 | S. cerevisiae deletion strains, locus YNL233W, strain BNI4, stronger effect = lower value 0.94 | S. cerevisiae deletion strains, locus YNL248C, strain rpa49, stronger effect = lower value 0.956 | S. cerevisiae deletion strains, locus YNL250W, strain rad50, stronger effect = lower value 1.04 | S. cerevisiae deletion strains, locus YNL271C, strain bni1, stronger effect = lower value 1.04 | S. cerevisiae deletion strains, locus YNL298W, strain CLA4, stronger effect = lower value 1.03 | S. cerevisiae deletion strains, locus YNL307C, strain MCK1, stronger effect = lower value 0.96 | S. cerevisiae deletion strains, locus YNL322C, strain KRE1 (second series), stronger effect = lower value 0.993 | S. cerevisiae deletion strains, locus YNL322C, strain KRE1, stronger effect = lower value 0.996 | S. cerevisiae deletion strains, locus YNR049C, strain mso1, stronger effect = lower value 0.989 | S. cerevisiae deletion strains, locus YNR052C, strain pop2, stronger effect = lower value 1.02 | S. cerevisiae deletion strains, locus YOL012C, strain htz1 0.741 | S. cerevisiae deletion strains, locus YOL147C, strain pex11, stronger effect = lower value 1.03 | S. cerevisiae deletion strains, locus YOR001W, strain rrp6, stronger effect = lower value 0.992 | S. cerevisiae deletion strains, locus YOR061W, strain CKA2, stronger effect = lower value 1.01 | S. cerevisiae deletion strains, locus YOR069W, strain VPS5, stronger effect = lower value 1.01 | S. cerevisiae deletion strains, locus YOR070C, strain gyp1, stronger effect = lower value 0.975 | S. cerevisiae deletion strains, locus YOR080W, strain dia2, stronger effect = lower value 0.998 | S. cerevisiae deletion strains, locus YOR083W, strain WHI5, stronger effect = lower value 0.974 | S. cerevisiae deletion strains, locus YOR106W, strain vam3, stronger effect = lower value 0.995 | S. cerevisiae deletion strains, locus YOR136W, strain idh2, stronger effect = lower value 1.01 | S. cerevisiae deletion strains, locus YOR144C, strain elg1, stronger effect = lower value 1.03 | S. cerevisiae deletion strains, locus YOR184W, strain ser1, stronger effect = lower value 0.984 | S. cerevisiae deletion strains, locus YOR265W, strain rbl2, stronger effect = lower value 1.01 | S. cerevisiae deletion strains, locus YOR270C, strain vph1, stronger effect = lower value 0.986 | S. cerevisiae deletion strains, locus YOR290C, strain snf2, stronger effect = lower value 0.995 | S. cerevisiae deletion strains, locus YOR316C, strain cot1, stronger effect = lower value 1.04 | S. cerevisiae deletion strains, locus YPL051W, strain arl3, stronger effect = lower value 0.962 | S. cerevisiae deletion strains, locus YPL078C, strain atp4, stronger effect = lower value 1.02 | S. cerevisiae deletion strains, locus YPL106C, strain sse1, stronger effect = lower value 0.991 | S. cerevisiae deletion strains, locus YPL240C, strain hsp82, stronger effect = lower value 0.999 | S. cerevisiae deletion strains, locus YPL241C, strain CIN2, stronger effect = lower value 1.02 | S. cerevisiae deletion strains, locus YPR119W, strain clb2, stronger effect = lower value 1.01 | S. cerevisiae deletion strains, locus YPR141C, strain kar3, stronger effect = lower value 1.03 | S. cerevisiae deletion strains, locus YPR163C, strain tif3, stronger effect = lower value 0.974 | S. cerevisiae deletion strains, locus YPR167C, strain met16, stronger effect = lower value 1.03 | S. cerevisiae deletion strains, strain wtn01, stronger effect = lower value 0.995 | S. cerevisiae strains, strain wild type, stronger effect = lower value 0.925
